Measurements from PubChem BioAssay AID743150 (Broad Institute, 2013).
Potency and affinity values are given separately. A number with no mark means an inactive call. No rule for the calls is given here.

Test: OVCAR4 cell viability loss – plate reader, dry powder, SA11, cytotoxicity control for PAX8 inhibitor project, dose response (AID 743150)
Settings: series mostly up to 35 µM; activity change, negative = cytotoxicity: at the top concentration

Row | Compound | activity change, negative = cytotoxicity
1 | N#C[C@H]1N[C@H](CO)[C@@H]1c1ccc(C#Cc2ccccc2F)cc1 | -6.58%
2 | C[C@@H]1CN([C@@H](C)CO)S(=O)(=O)c2ccc(C#Cc3ccncc3)cc2O[C@H]1CN(C)C(=O)Nc1ccc2c(c1)OCO2 | -32.7%
3 | N#C[C@H]1[C@@H](c2ccc(C#Cc3cccc(F)c3)cc2)[C@@H](CO)N1C(=O)C1CCCC1 | 4.15%
4 | COc1cccc(C#Cc2ccc([C@H]3[C@@H](CO)N(C(=O)c4ccccn4)[C@H]3C#N)cc2)c1 | 0.618%
5 | Cc1ccc(S(=O)(=O)Nc2ccc3c(c2)C(=O)N([C@@H](C)CO)C[C@H](C)[C@@H](CN(C)C(=O)Nc2cccc4ccccc24)OCCCC[C@@H](C)O3)cc1 | -17.1%
6 | COc1ccccc1C#Cc1ccc([C@@H]2[C@@H](C#N)N(C(=O)C3CCCCC3)[C@H]2CO)cc1 | 9.35%
7 | CN(C)CCCN(C(=O)CCOc1ccccc1)c1nc2c(F)cccc2s1 | -23.9% [at 50 µM]
8 | O=C(CN1C(=O)c2ccccc2S1(=O)=O)c1ccc(Cl)cc1Cl | 28.3% [at 50 µM]
9 | O=C(C[C@@H]1C[C@H]2c3cc(NS(=O)(=O)c4ccc(F)cc4)ccc3O[C@H]2[C@H](CO)O1)NCc1ccc(Cl)cc1 | -45.6%
10 | C[C@H](CO)N1C[C@H](C)[C@@H](CN(C)Cc2ccc(C(F)(F)F)cc2)Oc2ccc(NS(=O)(=O)c3ccc(Cl)cc3)cc2CC1=O | -35.6%
11 | COC(=O)[C@@]1(CCS(=O)(=O)c2ccccc2)N=C(c2ccc(OCCCO)cc2)O[C@H]1c1ccccc1 | 30.5% [at 50 µM]
12 | COc1ccc(S(=O)(=O)N2CCCCN3[C@H](CO)[C@H](c4ccc(C#CC(C)C)cc4)[C@H]3C2)cc1 | 12.5%
13 | O=C1/C(=C/c2cccc(Br)c2)SC(=S)N1CCC(=O)N(CCO)c1ccccc1 | 18.2% [at 50 µM]
14 | Cc1nc2sc(C(c3ccco3)N3CCN(C(c4ccccc4)c4ccccc4)CC3)c(O)n2n1 (stereo unspecified) | -12.4% [at 50 µM]
15 | CC(C)c1cc(C(=O)OCC(=O)N2CCN(C(=O)c3ccco3)CC2)c(O)c(C(C)C)c1 | 30.7% [at 50 µM]
16 | C[C@H]1CN([C@@H](C)CO)C(=O)Cc2cc(NC(=O)NC3CCCCC3)ccc2O[C@@H]1CN(C)Cc1ccc(-c2ccccc2)cc1 | 0.265%

Row | Compound | activity change, negative = cytotoxicity
17 | O=C1/C(=C/c2ccccc2)SC(=S)N1CC(=O)N1CCCCC1c1cccnc1 (stereo unspecified) | 26.6% [at 50 µM]
18 | O=C(N1CCCCC1)[C@@]1(CCS(=O)(=O)c2ccccc2)N=C(c2ccc(OCCCO)cc2)O[C@H]1c1ccccc1 | 1.84% [at 50 µM]
19 | CCCn1c(C)cc(C(=O)CN2C(=O)c3ccccc3S2(=O)=O)c1C | -1.32% [at 50 µM]
20 | C[C@H](CO)N1C[C@H](C)[C@@H](CN(C)Cc2ccc(C(F)(F)F)cc2)OCCCC[C@H](C)Oc2ccc(NS(=O)(=O)c3ccc(F)cc3)cc2C1=O | 4.54%
21 | Cc1ccccc1OCC(=O)Nc1cccc(C(=O)O)c1 | 11.9% [at 50 µM]
22 | COc1ccc(S(=O)(=O)Nc2ccc3c(c2)CC(=O)N([C@@H](C)CO)C[C@@H](C)[C@@H](CN(C)Cc2ccc(-c4ccccc4)cc2)O3)cc1 | -8.32%
23 | CCCC#Cc1ccc([C@H]2[C@@H](C#N)N(C(=O)C3CCCCC3)[C@H]2CO)cc1 | -7.16%
24 | N#C[C@@H]1[C@@H](c2ccc(C#Cc3ccccc3F)cc2)[C@H](CO)N1C(=O)C1CCCCC1 | 5.8%
25 | N#C[C@@H]1[C@H](c2ccc(C#Cc3ccc(F)cc3)cc2)[C@@H](CO)N1C(=O)Nc1ccc(F)cc1 | 26.1%
26 | C[C@H](CO)N1C[C@H](C)[C@@H](CN(C)Cc2ccc(-c3ccccc3)cc2)Oc2ccc(NS(=O)(=O)c3ccccc3)cc2CC1=O | -18.8%
27 | C[C@@H]1CN([C@H](C)CO)C(=O)CCCn2nncc2CO[C@H]1CN(C)Cc1ccc(Oc2ccccc2)cc1 | 13.8%
28 | O=C(/C=C/c1ccccc1)Nc1cccc(C(=O)O)c1 | -28.6% [at 50 µM]
29 | O=C(CN1C(=O)c2ccccc2S1(=O)=O)c1ccccc1Cl | -13.4% [at 50 µM]
30 | COCC(=O)N1[C@H](CO)[C@H](c2ccc(-c3cccnc3)cc2)[C@@H]1C#N | 52.3%
31 | N#C[C@H]1[C@@H](c2ccc(C3=CCCC3)cc2)[C@@H](CO)N1C(=O)NC1CCCCC1 | -6.6%
